High-throughput results: PubChem, National Center for Advancing Translational Sciences (NCATS)
Shown are actives, neighbours in structure and some others; about 8.1% of the full set was active somewhere.
KB-V1 cytotox: qHTS assay for MDR1-selective chemotherapeutics: Primary screen using the drug-selected MDR subline cells KB-V1. KB-V1 MDR cells viability, CellTiter-Glo, 72 h. 3.4% of 400,000 active. Potency, µM (titrated, usually from 46.1 µM), most hits filed as cytotoxic; also: % is scaled to controls: 0 for no effect and ±100 for the full control effect; nearly all actives have a fitted effect of over 60% in size
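qHTS viability screen in drug-selected KB-V1 MDR cells: 72 h compound treatment at 37 degrees C, ATP luminescence end point.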
KB-3-1 cytotox: qHTS assay for MDR1-selective chemotherapeutics: Primary screen using the parental adenocarcinoma cell KB-3-1 | KB-3-1 viability, CellTiter-Glo ATP luminescence, 72 h | Potency, µM (top dose mostly 46.1 µM), most hits filed as cytotoxic | 1.4% of 400,000 active | AID 1347075, 2019; also: % is scaled to controls: 0 for no effect and ±100 for the full control effect; nearly all actives have a fitted effect of over 60% in size
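Viability of parental KB-3-1 cells, measured by CellTiter-Glo luminescence, followed a 72 h incubation at 37 °C with pinned compounds in phenol-red-free DMEM containing 10% FBS.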
ELG1 DNA repair: qHTS screen for small molecules that inhibit ELG1-dependent DNA repair in human embryonic kidney (HEK293T) cells expressing luciferase-tagged ELG1. HEK293T ELG1-luciferase reporter, luminescence, 16 h; DNA damage induced by 5-fluorouridine. Potency, µM (highest dose often 46.1 µM), inactives show at the highest dose activity change, negative = inhibition, usual class: inhibitors. 2.3% of 330,000 active; also: % is scaled to controls: 0 for no effect and ±100 for the full control effect; nearly all actives have a fitted effect of over 55% in size
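HEK293T cells expressing luciferase-tagged ELG1 (2,000/well) received 5-Fluorouridine plus compound or DMSO for 16 hr at 37 °C. Luciferase was read by ONE-Glo luminescence after 30 min at room temperature.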
MCF10A rereplic: A quantitative high throughput screen for small molecules that induce DNA re-replication in MCF 10a normal breast cells; MCF 10A DNA re-replication, Hoechst nuclear intensity, 48 h; Potency, µM (highest dose often 46.1 µM), without a hit: at the highest dose activity, positive = re-replication, hits mostly activators; 2.9% of 350,000 active; also: % of control where 0% means no effect; nearly all actives have a fitted effect of over 50% in size
SW480 rerep: A quantitative high throughput screen for small molecules that induce DNA re-replication in SW480 colon adenocarcinoma cells; SW480 DNA re-replication, Hoechst DNA content imaging, 48 h; Potency, µM (top dose mostly 46.1 µM), for inactives: top-dose re-replication activation, usual class: activators; 1.8% of 340,000 active; AID 624297, 2012; also: % of control where 0% means no effect; nearly all actives have a fitted effect of over 55% in size
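Per well, 250 cells were exposed to pinned compound for 48 hr. Nuclear DNA was visualised with Hoechst (40 min, 37 C) and total object intensity recorded by fluorescence scanning.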
* = called active by the depositor; i = inactive; ? = inconclusive; . = not tested or not shown; ! = a repeat was not active; [ ] = dose if it differs, or a comment. Calls follow the shape of the dose curve; as a rule, active = well fitted curve in the direction sought with a large enough effect; inconclusive = small, poorly fitted or top-dose-only effect, or another doubt; inactive = no such curve, though single readings can be large; an effect the other way counts as inactive or inconclusive. Potency is read from the fitted curve at half-maximal effect.

SMILES | KB-V1 cytotox | KB-3-1 cytotox | ELG1 DNA repair | MCF10A rereplic | SW480 rerep
CC1CN(Cc2ccccc2)C(=O)N(c2ccccc2)C1=O (stereo not given) | . | . | . | 1% | 0%
CCCCn1c(SCc2nnc(-c3ccccc3)o2)nc2c1c(=O)n(C)c(=O)n2C | 2.6µM* | i | 6% | 4% | -5%
COC(=O)[C@@]12CCCCN1[C@H](c1ccc(-c3ccc4c(c3)OCO4)cc1)[C@H]1C(=O)N(C)C(=O)[C@H]12 | i | i | ? | 3.7µM* | 2%
C=CCn1c(SCc2c(C)noc2C)nc2sc3c(c2c1=O)CCCCC3 | ? | i | ? | ? | 13%
Cc1cc(/C=C2/NC(=O)N(Cc3ccccc3F)C2=O)c(C)n1-c1ccccn1 | ? | i | -6% | ? | 0.82µM*
C=CC[C@@H](CC(=O)OC(C)(C)C)C(=O)OC[C@H]1CCCN1C(=O)[C@@H](CC=C)CC(=O)N[C@H](CO)Cc1ccccc1 | i | i | 16µM* | 16% | ?
O=C(Nc1ccc(Cl)cc1)N1CCC(c2nc(-c3ccccc3Cl)no2)CC1 | i | ? | 13µM* | ? | 10%
OCC1OC(n2cnc3c(=S)nc[nH]c32)CC1O (stereo not given) | ? | ? | . | ? | 4%
C/C(=N/NC(=O)c1cccc(C)c1)c1c(O)cc(C)oc1=O | ? | ? | ? | 5% | -5%
Cc1nc(-c2ccc(S(=O)(=O)Nc3cccc(S(N)(=O)=O)c3)s2)cs1 | i | i | 1% | -6% | -1%
COc1ccccc1C1CC(c2ccc(Cl)cc2)Nc2ncnn21 (stereo not given) | i | i | 0% | 6% | 8%
COc1ccc(CCCNC(=O)C2Cc3c(-c4cccc(C(C)=O)c4)ccnc3O2)cc1 (stereo not given) | 21µM* | 6.5µM* | . | . | .
Cc1ccc(Sc2c([N+](=O)[O-])ncn2C)cc1 | i | i | -3% | ? | 6%
Cc1cc(C(F)(F)F)nc(SCCN2CCOCC2)c1C#N | i | i | 0% | 1% | -16%
O=c1/c(=C/c2ccccn2)sc2n1CN(c1ccccc1)CN=2 | i | i | 5% | -7%[9.22 µM] | ?
O=C(c1cccs1)c1coc2ccc(O)c(CN3CCOCC3)c12 | 2.9µM* | i | -27% | 5% | 7%
CC(/C=C1\SC(=S)N(NC(=O)c2ccccc2C)C1=O)=C\c1ccccc1 | i | i | 3% | 10µM* | -15%
Oc1ccc(-n2nnnc2SCc2ccccc2Br)cc1 | i | i | -14% | 4% | ?
Cc1ccc(NC(=O)c2c(C)nc3sc(C(=O)NC4CCCC4)c(N)c3c2-c2ccco2)c(C)c1 | i | i | 20% | 16% | 19%
N#CC1(C#N)CC(C=O)=C(N)C1(C#N)CC(=O)C12CC3CC(CC(C3)C1)C2 (stereo not given) | i | i | 16µM* | 18µM* | ?
CN(C(=O)CN1C(=O)S/C(=C\c2ccccc2)C1=O)C1CCS(=O)(=O)C1 (stereo not given) | i | i | ? | -4% | 0%
S=c1[nH]cnc2scc(-c3ccc(Cl)cc3)c12 | ? | ? | 16µM* | ? | 25%
CCN=C1S/C(=C\c2ccc(Sc3ccc(Cl)cc3)o2)C(=O)N1CC | i | ? | -11% | ? | ?
COc1ccc(-c2cnc3c(NC=O)cc(-c4ccc(F)cc4)cn23)cc1OC | ? | 0.21µM* | . | . | .
Cn1c(=O)c2c(nc(Oc3ccccc3)n2C)n(C)c1=O | i | i | 16µM*! | -8% | -7%
SMILES | KB-V1 cytotox | KB-3-1 cytotox | ELG1 DNA repair | MCF10A rereplic | SW480 rerep
O=C(Nc1ccc(N2CCN(C(=O)c3ccco3)CC2)cc1)c1ccccc1 | i | i | ? | 2% | 4%
Cc1noc(C)c1COC(=O)c1ccc(S(=O)(=O)NCc2ccco2)cc1 | i | i | ? | ? | 0%
NS(=O)(=O)c1cc(C(=O)Nc2ccc3c(c2)OCCCO3)ccc1Cl | i | i | ? | -1% | -4%
Cc1[nH]nc(-c2cccnc2)c1N=NN(C)C | 16µM* | ? | . | 1.6µM* | 2.6µM*
COc1ccc(-n2nnc3c(SCC(=O)N4CCCc5ccccc54)ncnc32)cc1 | i | i | . | -3% | 12µM*
CCOc1ccccc1NC(=O)c1ccc2c(c1)C(=O)N(CC1CCCO1)C2=O (stereo not given) | i | i | 6% | 7% | -7%
COc1ccc(-c2nc3ccccc3n2Cc2ccccc2)cc1 | i | i | -16% | 6% | -5%
C#CCOCCOCCOCCNc1nc(N2CCN(C(=O)Cn3cc(CCO)nn3)CC2)nc(N2CCN(C(=O)[C@H]([C@@H](C)O)n3cc(CCCCN)nn3)CC2)n1 | ? | i | 3% | ? | 17%
Cc1nc(Nc2ccccc2Br)c2nnn(Cc3ccccc3)c2n1 | i | i | -1% | 25% | -1%
COc1ccc(/C=N/NC(=O)c2cccnc2)cc1COc1ccc(NC(C)=O)cc1 | ? | i | -15% | 4.1µM* | 8.2µM*
N#Cc1c(NC(=O)c2ccc([N+](=O)[O-])o2)sc2c1CCC2 | 18µM* | 5.2µM* | ? | 21µM* | 10µM*
O=C(CSc1nnc(SCc2ccc(Cl)cc2)s1)N/N=C/c1ccc(Cl)cc1Cl | i | i | 12% | ? | 22%
C/C(=N\NC(=O)c1ccccc1OCc1ccc(F)cc1)c1ccccn1 | ? | 12µM* | ? | 24% | 2%
O=C(N/N=C/c1cccc([N+](=O)[O-])c1)c1cc(-c2ccc3c(c2)OCO3)n[nH]1 | i | i | 19% | 12µM* | -122%
C=CCN1C(c2ccccc2)=CS/C1=C(\C#N)c1nnc2n1CCCCC2 | ? | i | 11µM* | -10% | 2%
CCCCN(CC)c1nc(-c2ccncc2)nc2ccccc12 | i | ? | 23µM* | ? | ?
O=C(C1=C[C@H](C2CCCCC2)C[C@H](OCc2ccc(CO)cc2)O1)N1CCOCC1 | i | i | -13% | -15% | ?
Cc1ccc2oc(=O)c(/C=C(\O)c3sc(C)nc3C)nc2c1 | i | i | -13% | 16% | -4%
